# Results as given in PMC7819943, “Rice protein-binding microarrays: a tool to detect cis-acting elements near promoter regions in rice”.
# The full ranking holds about 68,000 sequences; the median of “fluorescence intensity (a.u.)” is about 9,100, and the highest 2% start at about 16,000. The list comes from a sample in which the highest values are over-represented; it also holds similar and randomly drawn sequences.
# Target: OsWRKY34 (Oryza sativa, UniProt Q0JBA9 1-250)
# Experiment: protein-binding microarray (RPBM); PBS, 2% BSA, 51.3 ng/ul salmon testes DNA, 50 uM zinc acetate, 200 nM TF, 25 C, 1 h; high values mean tight binding
# Conditions: protein: recombinant; tags: N-terminal polyhistidine and DsRed monomer fusion (pET32a); label: CyDye5-dUTP incorporated in the synthesized complementary strand; 3' TTTTT single-stranded linker to array surface; dsDNA, one strand shown
# Procedure, shortened: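 The binding signal is fluorescence intensity per array feature (arbitrary units). Readings came from an Axon 4000B scanner after a washed, 2% BSA-blocked, double-stranded custom Agilent array had been incubated for 1 h at 25 °C with 200 nM protein and 50 µM zinc acetate. The protein was a Ni–NTA-purified transcription factor fused N-terminally to polyhistidine and DsRed, expressed in E. coli BL21-CodonPlus.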
# OsWRKY34, sequence (Q0JBA9 entry or part of it): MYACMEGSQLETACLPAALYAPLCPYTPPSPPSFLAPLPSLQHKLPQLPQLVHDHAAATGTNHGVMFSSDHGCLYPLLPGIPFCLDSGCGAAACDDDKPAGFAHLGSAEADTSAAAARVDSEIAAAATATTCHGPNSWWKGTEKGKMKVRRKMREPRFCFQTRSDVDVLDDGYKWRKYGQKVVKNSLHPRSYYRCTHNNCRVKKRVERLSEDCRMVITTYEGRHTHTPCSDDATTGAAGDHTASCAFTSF
row,Sequence,binding signal
1,GTTAGGCATGCTGCTTGTTTATTTTTTTTCAAGTTGAGAACGGAGTCACCTAGTGCAG,8140 fluorescence intensity (a.u.)
2,TGATTGCCTTCTCGATTTTGTTTGTCATTGCGTCTTTGCACGGAGTCACCTAGTGCAG,8190 fluorescence intensity (a.u.)
3,TATATAACACAAAATAAGATCAACGTTGACCCGGGTTGACCGGAGTCACCTAGTGCAG,10200 fluorescence intensity (a.u.)
4,GCCTTCATCATATTCCCAGCTGGTAACTCTATCCATTGACCGGAGTCACCTAGTGCAG,16400 fluorescence intensity (a.u.)
5,TCTCAGCGGCCCGAACCTGTCTACGTCGCCCGTGTCTTGTCGGAGTCACCTAGTGCAG,11200 fluorescence intensity (a.u.)
6,CTTATCTCATTTTATCTCGGTTTTTGTTAACTTGTTTTTTCGGAGTCACCTAGTGCAG,18200 fluorescence intensity (a.u.)
7,CGTTGACTTTTTAAAATATATTTGACCGTTCGTCTTATTCCGGAGTCACCTAGTGCAG,24100 fluorescence intensity (a.u.)
8,AATTTTCTTAAAATTTGAGGTTTAGTTTGACTTTCTTTTTCGGAGTCACCTAGTGCAG,9400 fluorescence intensity (a.u.)
9,TGGCGGCTCGGTGGCGGAGCTCCGGTGTGGGGTGGTGTGGCGGAGTCACCTAGTGCAG,8140 fluorescence intensity (a.u.)
10,AGGGTTTGTTTGTTTATTTGTTTGTTTGATCGGTGTGGGGCGGAGTCACCTAGTGCAG,13300 fluorescence intensity (a.u.)
11,GAATTTTTTTTTCGTTTTTTTCAATTCGTTATTCTTTTCTCGGAGTCACCTAGTGCAG,12300 fluorescence intensity (a.u.)
12,ATATATATATATATATATATATTTTGTCTTGAGTGGTTTGCGGAGTCACCTAGTGCAG,11700 fluorescence intensity (a.u.)
13,GTGTTTTGCAAGGTTGTTTCTTTACCTTATCTATATACATCGGAGTCACCTAGTGCAG,9790 fluorescence intensity (a.u.)
14,TCTCGAGGTTGTTACATTGTACTTGTCGCTAGCTCGTCATCGGAGTCACCTAGTGCAG,8400 fluorescence intensity (a.u.)
15,GAGGAGAGCAGAACAGAACAAGAGGAGGAGAACAAAAAAACGGAGTCACCTAGTGCAG,8230 fluorescence intensity (a.u.)
16,GCGGTGGCGGTTGGGGTGGCGAGTGGGGAGGAGGAGGCGGCGGAGTCACCTAGTGCAG,18900 fluorescence intensity (a.u.)
17,GCCATATTATTTTTCCTTTGTCCTAATTAATGTTAGAAATCGGAGTCACCTAGTGCAG,9440 fluorescence intensity (a.u.)
18,GCTTGCTTGGTTGGTTGGTGGAGCTTGGGAGTTGAGGTCACGGAGTCACCTAGTGCAG,11500 fluorescence intensity (a.u.)
19,GTTGTCATTGTCGCGTCGTCACCTCTGATTGCGTCATTCCCGGAGTCACCTAGTGCAG,16500 fluorescence intensity (a.u.)
20,TCTACGAGGGTTTTTGCGCTTTTGTTGCTCTCCGCTCCGCCGGAGTCACCTAGTGCAG,8160 fluorescence intensity (a.u.)
21,TCAGTGGACTCGGTTCTGTTTTTTTGTCACTCCACTGGCACGGAGTCACCTAGTGCAG,9610 fluorescence intensity (a.u.)

row,Sequence,binding signal
1,CGTCTCCTCTCTCTCTCTCTCTCTCTCTCGCCTCCGCTTCCGGAGTCACCTAGTGCAG,8240 fluorescence intensity (a.u.)
2,CGCTTGATCTGGGGTGGGGTCGCGAGTGGTGGAGGAGGTGCGGAGTCACCTAGTGCAG,16600 fluorescence intensity (a.u.)
3,CTCTATACCATACGCCATCTCCATCATCTCTCGATCCATCCGGAGTCACCTAGTGCAG,11300 fluorescence intensity (a.u.)
4,GATGCCATTTTTAAACAATTCCATGCCTTGTTTCCATTTCCGGAGTCACCTAGTGCAG,13400 fluorescence intensity (a.u.)
5,TTTATACATATGTGTTTATCATACCTCACGTGTCGTATATCGGAGTCACCTAGTGCAG,8040 fluorescence intensity (a.u.)
6,GGTGGGTGGGCATTTGCAACAAAATAACTTACGGGGTGGACGGAGTCACCTAGTGCAG,17000 fluorescence intensity (a.u.)
7,CATGTAATTCTCTTCACTTTTGCTTGTTTGGGTTGTGAAACGGAGTCACCTAGTGCAG,10100 fluorescence intensity (a.u.)
8,GTGGGCAGATTTAGTTTTAATGGGTGTGGGTACGGAGAGTCGGAGTCACCTAGTGCAG,8900 fluorescence intensity (a.u.)
9,GCCTCTTTTTTGTCGCTCTCACTGTCTCACACCTACACGTCGGAGTCACCTAGTGCAG,16400 fluorescence intensity (a.u.)
10,TTAATCTTCACGCGTTTGCTTACTCCTATATATATATGTACGGAGTCACCTAGTGCAG,9730 fluorescence intensity (a.u.)
11,TTTTGCTTTGGTTGGTTTGCTCGTTTTTTTTTTCTTTTCTCGGAGTCACCTAGTGCAG,19600 fluorescence intensity (a.u.)
12,CATCTGATCGGCATCGGCATCGTCCTCGTCCTCGGCATCACGGAGTCACCTAGTGCAG,9990 fluorescence intensity (a.u.)
13,TGACATGGTTGTTAGGGTTTGCGAGCAAATTTTCGTGGGGCGGAGTCACCTAGTGCAG,10100 fluorescence intensity (a.u.)
14,AACGATTTGCATGTCATACAGATACATCACATTTCTTTCTCGGAGTCACCTAGTGCAG,8520 fluorescence intensity (a.u.)
15,GACTTTTTAGTACGTGTTTGACCATTCGTCTTATTCAAAACGGAGTCACCTAGTGCAG,11900 fluorescence intensity (a.u.)
16,CAAACCTGTGTACTTTCTACGTGTTTTTTCTATGTTTCCGCGGAGTCACCTAGTGCAG,12100 fluorescence intensity (a.u.)
17,CGCCGCCACCGCGACTCCTCGCATTCGTCCCCACCACATCCGGAGTCACCTAGTGCAG,9990 fluorescence intensity (a.u.)
18,TCCTCTGTTTTACACTTGCATTCCTATCAGAATCCTATATCGGAGTCACCTAGTGCAG,9540 fluorescence intensity (a.u.)
19,TCTCTCTGGGAGGTCTCGCGGAAGGTGGTGGGGTTGGGCCCGGAGTCACCTAGTGCAG,11500 fluorescence intensity (a.u.)
20,CGAGGTTCTTTGCTTCATACTTTTTTTTGGTGTTCTACTTCGGAGTCACCTAGTGCAG,11200 fluorescence intensity (a.u.)
21,TCGTCTCCGGCCTTTTCTTGCTCTCCTCGTCTTCTTCCTCCGGAGTCACCTAGTGCAG,13200 fluorescence intensity (a.u.)

row,Sequence,binding signal
1,TCATTCATATTATTTATTATTTAGTTGTTTGACTTTTTTTCGGAGTCACCTAGTGCAG,9600 fluorescence intensity (a.u.)
2,ACTTCTTCTACGTGATTTCCTGATTCGCCTCATCCGCTTCCGGAGTCACCTAGTGCAG,9060 fluorescence intensity (a.u.)
3,CGAACCAAGACAAGAAAATAGAACCATCCTATCTATCAGGCGGAGTCACCTAGTGCAG,11500 fluorescence intensity (a.u.)
4,CTATTCTTGTGCATTCTGTTTTTTATCGTACATGCTACAGCGGAGTCACCTAGTGCAG,11800 fluorescence intensity (a.u.)
5,AGAGTTCTTATCCTAGTTTTTCCAACTCACTTATCTCGTTCGGAGTCACCTAGTGCAG,10900 fluorescence intensity (a.u.)
6,GAGGTGACGCTGCCGCCGGCGGTGGGCGGAGTGGGAGGGGCGGAGTCACCTAGTGCAG,8390 fluorescence intensity (a.u.)
7,CCTCTTAACTCTTTCCCATTCCCAAATGCGCCACTGTCTCCGGAGTCACCTAGTGCAG,9190 fluorescence intensity (a.u.)
8,ATCACATCTTAACATTTCATTCTCTGCTCAAAGATTCGATCGGAGTCACCTAGTGCAG,8620 fluorescence intensity (a.u.)
9,GTGTTTTTTCTTCATTTGTCCCGTAATAAATTTATTTTTTCGGAGTCACCTAGTGCAG,12500 fluorescence intensity (a.u.)
10,ATCCACTTATATATACACACATTTGTAATTTGTATCTATACGGAGTCACCTAGTGCAG,8270 fluorescence intensity (a.u.)
11,GAAAAATTGTCCCTTTTTATTTGGGAGGGGAGGGAGGAGGCGGAGTCACCTAGTGCAG,17100 fluorescence intensity (a.u.)
12,CTGGATTGATTGGGAGTGTTGGGTTTCGGGCTAGATCTGGCGGAGTCACCTAGTGCAG,9850 fluorescence intensity (a.u.)
13,TCCTCTGGCTTTCTTTTCCCATTTCGTCTCTTGTTTGTTTCGGAGTCACCTAGTGCAG,9160 fluorescence intensity (a.u.)
14,CCTACCCCTACCGCTCCTGCCTGCTTCGCCCGCCGCCGCCCGGAGTCACCTAGTGCAG,8340 fluorescence intensity (a.u.)
15,GTCACCATCAAAATAGCTTCATATCTTCCCTGGAAATTTTCGGAGTCACCTAGTGCAG,8160 fluorescence intensity (a.u.)
16,CTCTCCTCCTCCGTTCCTGACTCCACCACTCACATTCATTCGGAGTCACCTAGTGCAG,13200 fluorescence intensity (a.u.)
17,GCGTTGTGGGTGTCTTGTGTTGTACTGCGTAATTCTTAAACGGAGTCACCTAGTGCAG,15000 fluorescence intensity (a.u.)
18,ACGTGTCCTTCTCTCTTTTTTTCTTTTTCGTTTTCTTCTCCGGAGTCACCTAGTGCAG,8280 fluorescence intensity (a.u.)
19,ATCCAAGCCGTCCATCTTCACCCGTCACTGTCACTCGCCACGGAGTCACCTAGTGCAG,16900 fluorescence intensity (a.u.)
20,TTGGTTTGTATTGCGTTGTTTTGCACTTTTGTTTGTTGTGCGGAGTCACCTAGTGCAG,8300 fluorescence intensity (a.u.)
21,ACGGTGTATATTTGTGGTGTGGCGGGTGTGGCATTGGATTCGGAGTCACCTAGTGCAG,16700 fluorescence intensity (a.u.)

row,Sequence,binding signal
1,AGGGACAGGGTTGGTGAAGTGGCTTCCATGCGGCGGCCACCGGAGTCACCTAGTGCAG,8150 fluorescence intensity (a.u.)
2,TCTCTTCTCTTTCTCTCCTCTCTTTTTGCCGCCGCTCGAGCGGAGTCACCTAGTGCAG,8900 fluorescence intensity (a.u.)
3,GGCAATCCGGTGCTCCTTGTCTGAACTCTCTCAATCTCAACGGAGTCACCTAGTGCAG,8040 fluorescence intensity (a.u.)
4,ATTTTCCTTGATTTTTTTTGTGTGTTTGGGAATTGGGATACGGAGTCACCTAGTGCAG,12600 fluorescence intensity (a.u.)
5,CGCTCGGCGGTGAGGTGGAGGTGGAGGTGGGTGGGAGATGCGGAGTCACCTAGTGCAG,12900 fluorescence intensity (a.u.)
6,GGGATATATCCTTTGACCGGTCAAACCTCGCGACTTCTTCCGGAGTCACCTAGTGCAG,18800 fluorescence intensity (a.u.)
7,AAATCATTTAGAAACACAACCTTTTCCACTGTTCAGGATTCGGAGTCACCTAGTGCAG,8030 fluorescence intensity (a.u.)
8,GGGGTTTCTCATGGGCCAACTATACATTCACACGCGGCCGCGGAGTCACCTAGTGCAG,17400 fluorescence intensity (a.u.)
9,TCTTTGTTATAATTATGGGGTTGGTTTTATTCGTTTTCGACGGAGTCACCTAGTGCAG,21900 fluorescence intensity (a.u.)
10,GAGCTTTGCGCTGGGTGGGCTTGCATTTTTGGGTCTACCGCGGAGTCACCTAGTGCAG,21500 fluorescence intensity (a.u.)
11,TCAACACAGCAACGTTTCACTTTCATATCATCTGATTATTCGGAGTCACCTAGTGCAG,8470 fluorescence intensity (a.u.)
12,GTCATACCACCTTACTTTTTACGTTTGAATCACCATTCTACGGAGTCACCTAGTGCAG,10900 fluorescence intensity (a.u.)
13,TATCTCTCTCCCGCTGACAACCCGGTCACACCGAACCAACCGGAGTCACCTAGTGCAG,8990 fluorescence intensity (a.u.)
14,GCAACGCCGCCGTTTTCTTCGCCTCTCACAGAGACGACTCCGGAGTCACCTAGTGCAG,9200 fluorescence intensity (a.u.)
15,CTAGTTTTGGTCTTGTGATAGGTTATTTGCTTACGATTATCGGAGTCACCTAGTGCAG,9430 fluorescence intensity (a.u.)
16,TTTGTGTATTATTTGTATTGTGTTTGTGAATTCAATAAATCGGAGTCACCTAGTGCAG,8800 fluorescence intensity (a.u.)
17,ATTATCCTGATCAAAATTCCCGCAATTCCTTAACACATGTCGGAGTCACCTAGTGCAG,10200 fluorescence intensity (a.u.)
18,CCGCCGGCCGCCGTCCTCGCCATCTCCGCCGGCCGCCGTCCGGAGTCACCTAGTGCAG,8440 fluorescence intensity (a.u.)
19,TCGTTGACTTTCTTGCCGTCTCGCCGCCGCCGCCGCCATGCGGAGTCACCTAGTGCAG,23600 fluorescence intensity (a.u.)
20,ACCATGTAACGAGTAATCTTTTGACCTGTGCCACGTCATCCGGAGTCACCTAGTGCAG,9160 fluorescence intensity (a.u.)
21,CGCCGTTGACTTTTTTAAATATGTTTGACCGTTCGTCTTACGGAGTCACCTAGTGCAG,39400 fluorescence intensity (a.u.)
